Data from PubChem BioAssay (NCI).
This is part of a sample that, as a whole, favours compounds with a hit. Of some 79,000 tested, about 15% had one in any assay. Rule as the data show it: active = growth inhibition above about 70%; inactive = the rest.

Tests used:
[1] = NCI Yeast Anticancer Drug Screen. Data for the rad50 strain (AID 155);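 also: 0% = growth of vehicle-only cultures of the same strain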; settings: S. cerevisiae rad50 strain growth inhibition; at 50.0 µM; active compounds read high
In short: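 Growth of the mutant yeast was measured after compound exposure and referenced to vehicle-treated cultures.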

[2] = NCI Yeast Anticancer Drug Screen. Data for the mec2-1 strain (AID 157); settings: S. cerevisiae mec2-1 strain, at 50.0 µM, active compounds read high
In short: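 Test agents were screened against the mec2-1 yeast strain, with defined DNA repair or cell cycle alteration. Growth was scored as inhibition against vehicle-only controls.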

[3] = NCI Yeast Anticancer Drug Screen. Data for the sgs1 mgt1 strain (AID 161);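 also: 0% = growth of cultures given vehicle only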; settings: S. cerevisiae sgs1 mgt1 strain, at 50.0 µM, active compounds read high
In short: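 Test agents were incubated with a DNA-repair-mutant yeast strain. Growth was then read and compared against vehicle-treated controls.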

[4] = NCI Yeast Anticancer Drug Screen. Data for the cln2 rad14 strain (AID 165);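 also: 0% = growth equal to vehicle treated cultures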; settings: S. cerevisiae cln2 rad14 strain, at 50.0 µM, active compounds read high
In short: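 Growth of compound-exposed yeast (cln2 rad14 genotype) measured and expressed as inhibition relative to vehicle.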

[5] = NCI Yeast Anticancer Drug Screen. Data for the bub3 strain (AID 167); settings: S. cerevisiae bub3 mutant strain, at 50.0 µM, active compounds read high
In short: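 Whole-cell yeast assay. The mutant strain was incubated with compounds, and growth inhibition was determined by comparison with vehicle-treated cells.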

[6] = NCI Yeast Anticancer Drug Screen. Data for the mlh1 rad18 strain (AID 175); settings: S. cerevisiae mlh1 rad18 strain growth inhibition; at 50.0 µM; active compounds read high
In short: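 In this whole-cell yeast screen, a strain with altered DNA damage repair is challenged with compound, and its growth is measured against matched vehicle-treated controls.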

Measured: growth inhibition

CCOC(=O)N(NC(=O)c1ccc(N(CCCl)CCCl)cc1)C(C)=O
inactive: [1] 6.2% | [2] 8.95% | [3] 3.15% | [4] -15.5% | [5] 5.65% | [6] 30.9%

CC1(C)CN=C(Nc2ccc(F)c(Cl)c2)S1
inactive: [1] 12.9% | [2] 1.15% | [3] -17.9% | [4] 9.8% | [5] -24.7% | [6] -35.4%

Cc1cc(C)c(CCN(C)C)c(C)c1C
inactive: [1] 8.7% | [2] 0.65% | [3] 4.95% | [4] 1.75% | [5] 1% | [6] 23.4%

COC(=O)C1=CCCN(C)C1
inactive: [1] 0.15% | [2] -0.6% | [3] 10.2% | [4] -0.4% | [5] 2.15% | [6] 3.7%

O=C(O)C(Oc1nc(=S)[nH]c(=S)[nH]1)(c1ccc(Cl)cc1)c1ccc(Cl)cc1
inactive: [1] -1.5% | [2] 6.55% | [3] -23.2% | [4] 0.55% | [5] -10.7% | [6] -8.8%

C/C=C(\C)C1(CC)C(=O)NC(=O)N(C)C1=O (stereo not given)
inactive: [1] 1.65% | [2] 1.7% | [3] 3.3% | [4] -0.6% | [5] -1.05% | [6] -5.95%

O=C1NC(=O)C(C(=O)C(=O)Nc2cccc(C(F)(F)F)c2)C(=O)N1
inactive: [1] -17.7% | [2] 0.1% | [3] -44.7% | [4] -1.75% | [5] -31% | [6] -40.9%

N.N.N.N.N.NC(=O)[O-].[Co+3].[I-]
inactive: [1] -14.1% | [2] 3.9% | [3] -13.1% | [4] 25.7% | [5] -7.75% | [6] -15.7%

CSc1nc2cc(Cl)ccc2c2c1C=NCCN2
inactive: [1] 28.6% | [2] 19.2% | [3] 13.7% | [4] -43.4% | [5] -24.1% | [6] 4.05%

Cc1cccc(OP(=O)(c2ccccc2)c2ccccc2)c1
inactive: [1] 15.7% | [2] 0.35% | [3] 22.6% | [4] -40.6% | [5] 3.55% | [6] -15.9%

Cc1nc2ccccc2c(=O)n1-c1ccccc1Br
inactive: [1] 7.35% | [2] -13.7% | [3] -6.7% | [4] 12.4% | [5] 10.2% | [6] 2.2%

CN(C)C(=O)Sc1c(S(=O)(=O)F)ccc(Cl)c1Cl
inactive: [1] 22.4% | [2] 14.8% | [3] 10.3% | [4] 20.9% | [5] 6.15% | [6] 8.6%

CC(Cc1ccc2c(c1)OCO2)NCC(O)c1ccc(O)c(O)c1 (stereo not given)
inactive: [1] 14.6% | [2] -20.2% | [3] 18.2% | [4] 5% | [5] 32.2% | [6] 26.6%

O=C(O)CCCO
inactive: [1] -13.8% | [2] -20.3% | [3] -23.9% | [4] 3.3% | [5] 1.45% | [6] -10.4%

CCC(=O)NCC1CCCN2CCCCC12 (stereo not given)
inactive: [1] -4.55% | [2] -8.35% | [3] -18.5% | [4] 2.65% | [5] 6.95% | [6] -22%

O=C(CP(=O)(O)O)c1cccs1
inactive: [1] -10.6% | [2] -10.3% | [3] -28% | [4] -10.8% | [5] -17.8% | [6] -18.9%

[Cl][Sn]1([Cl])[CH2]CC[CH2][Sn]([Cl])([Cl])[CH2]CC[CH2]1
inactive: [1] 3.4% | [2] 34% | [3] -13.1% | [4] 39.4% | [5] -5.4% | [6] 27.4%

CC1CCCCN1 (stereo not given)
inactive: [1] 5.35% | [2] -1% | [3] -9.85% | [4] 10.2% | [5] 13.5% | [6] 2.85%

Oc1cccc(Cl)c1
inactive: [1] -3.15% | [2] -30.1% | [3] 4.75% | [4] 6.1% | [5] -2.45% | [6] 8.3%

CCCCCCCCCCCCP(=O)(O)OCC(N)C(=O)O (stereo not given)
inactive: [1] -0.9% | [2] -21.6% | [3] 1.5% | [4] -7.1% | [5] -12.8% | [6] -17.9%
